# Rows were chosen to be rich in hits. Some 11% of all compounds tested hit in one or more screens of this group.
# HPGD block: inhibitors of human 15-hydroxyprostaglandin dehydrogenase (HPGD). P15428. 150,000 compounds, 4.3% hits. AID 894. purified HPGD, NADH fluorescence kinetic, PGE2 substrate. Potency, µM, for inactives: top-dose activity change, negative = inhibition, most hits filed as inhibitors; also: potency is read from the fitted curve at half-maximal effect
# Target sequence (P15428 whole entry, looked up): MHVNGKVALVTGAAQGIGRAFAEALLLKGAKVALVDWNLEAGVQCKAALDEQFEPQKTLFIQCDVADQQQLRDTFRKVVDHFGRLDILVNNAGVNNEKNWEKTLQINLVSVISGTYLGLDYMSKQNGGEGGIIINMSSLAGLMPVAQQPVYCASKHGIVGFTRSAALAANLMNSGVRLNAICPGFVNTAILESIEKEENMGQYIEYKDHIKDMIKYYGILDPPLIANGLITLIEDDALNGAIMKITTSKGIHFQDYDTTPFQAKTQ
#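 20 nM HPGD preincubated 15 min at room temperature with compound in 50 mM Tris-HCl pH 8, 0.01% Tween 20. Started with 1 mM NAD+ and 30 uM prostaglandin E2; NADH fluorescence (360/450 nm) read 5 times over 30-s intervals, last minus first.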
# ALDH1A1 inh: blocks purified human ALDH1A1 activity | 220,000 compounds, 7.3% hits | P00352 | AID 1030 | Potency, µM (series often up to 75.3 µM), inactives show at the highest dose activity, negative = inhibition, actives largely listed as inhibitors | Purified ALDH1A1, NADH fluorescence, propionaldehyde substrate;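 also: potency is read from the fitted curve at half-maximal effect; plate controls were no enzyme wells and a reference inhibitor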
# PNC inhibitor: perinucleolar compartment assembly inhibition; AID 2417; 140,000 compounds, 3.1% hits; PC3M PTB-GFP, PNC prevalence imaging, 16 h; hits give low values; activity change (PNC), negative = inhibition, % at 10 µM;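 active = readout at or below -70, meaning at least 70% loss of cells showing the perinucleolar compartment, a nuclear body marking cancer cells; inconclusive = readout between -30 and a set limit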;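 also: plate controls were DMSO wells for no effect and camptothecin positive control wells for full effect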
#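 Compounds are pinned in duplicate onto adhered PC3M cells stably expressing GFP-tagged PTB and incubated 16 h at 37 C. Cells are then fixed, nuclei stained with Hoechst, and PNC-positive cells counted.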
# An asterisk follows results filed as active; ? = inconclusive; nt = not tested or not shown; [ ] = dose if it differs, or a comment. Unless noted, calls follow the shape of the dose curve; as a rule, active = well fitted inhibition curve with a large enough effect (not every such curve was filed as active); inconclusive = small, poorly fitted or top-dose-only effect, or another doubt; inactive = no such curve, though single readings can be large or run the other way. Unless noted, % is scaled to controls: 0 for no effect and ±100 for the full control effect.
SMILES,HPGD block,ALDH1A1 inh,PNC inhibitor
c1ccc2c(c1)[nH]c1c(N3CCCC3)ncnc12,-7.9%,1.7%,44.7
COc1cc(C)nc(N2CCCC(C(=O)Nc3cccc(Cl)c3C)C2)n1 (stereo not drawn),-11.4%,7.1%,-124.4*
Cc1ccc(C(=O)N/C(=C/c2ccc(-c3cccc([N+](=O)[O-])c3)o2)C(=O)NC(C)C)cc1,-7.4%,?,-10.1
O=[N+]([O-])c1ccccc1/C=C/CN1CCCCC1,4.7%,4.5%,-25.6
COc1cc(NC(=O)C2=C(N3CCOCC3)/C(=C/c3ccc(Cl)cc3)CC2)cc(OC)c1OC,-25.1%,0.6%,?
O=C1CN(C(=O)CSc2nc(-c3ccccc3)cs2)c2ccccc2N1,17.8µM*,6.9%,-90.6*
CCc1nc(OCC(=O)c2ccccc2)c(C#N)c2c1COC(C)(C)C2,-12.6%,6.31µM*,-15.3
O=C(Cc1cccs1)NCc1ccccc1F,25.1µM*,0.1%,-22.7
CCN(CC)C(=O)Cn1c(=O)n(-c2ccc(CC(=O)NCc3ccccc3)cc2)c(=O)c2sccc21,nt,11.6%,nt
Nc1nnc(Cc2ccccc2)s1,-9.1%,11.2µM*,30.9
COC(=O)c1nnc(C(=O)NCc2ccccc2)c2[nH]c3ccccc3c12,-19.9%,-1.3%,nt
O=C(O)CCCSc1nc2ccccc2s1,-24.4%,-10.8%[13.5 µM],nt
COc1ccc(CCNC(=O)CN(C)S(=O)(=O)c2cccs2)cc1OC,-5.5%,-11.2%,23.4
O=C(CCl)NCCCCCCCCCNC(=O)CCl,-10.4%,0.178µM*,?
O=C(COc1ccccc1)NNC(=S)NC(=O)c1ccc(Cl)cc1Cl,35.5µM*,7.94µM*,-24.3
O=C1CCC2(C(=O)O)Sc3ccccc3N12 (stereo not drawn),-5.8%,17.4%,12.4
CN1CCN(c2ccccc2NC(=O)c2cccc([N+](=O)[O-])c2)CC1,nt,7.0%,nt
CC(NC(=O)c1ccccc1NC(=O)c1ccncc1)c1ccccc1 (stereo not drawn),nt,28.2µM*,nt
COc1ccc(OC)c(-n2c(=S)[nH]c3c(sc(=S)n3-c3ccccc3)c2=O)c1,nt,-1.8%,nt
COc1ccc(CCNC(=O)c2ccc(Cl)c(S(=O)(=O)N(C)c3ccccc3)c2)cc1,-15.3%,-0.4%,-88.5*
Nc1nnc(CSCc2ccccc2)s1,-0.2%,4.9%,1.2
O=C(O)CC(c1ccc(Cl)cc1)N1C(=O)CCC1=O (stereo not drawn),-2.2%,3.2%,?
COc1ccc(OCC(=O)N2CCN(c3cccc(Cl)c3)CC2)cc1,-4.1%,5.8%,12.2
COc1cccc(-n2c(Cc3cc(=O)[nH]c(=O)[nH]3)nnc2SCc2cccc(C(F)(F)F)c2)c1,nt,7.7%,nt
CCOC(=O)[C@@H]1CCNC[C@@H]1c1ccccc1,nt,-6.9%,?
SMILES,HPGD block,ALDH1A1 inh,PNC inhibitor
Cc1cccc(CSCc2nnc(N)s2)c1,28.2µM*,?,-15.3
COc1ccc(O)c(-c2[nH]ncc2C(=O)c2ccccc2)c1,-21.4%,7.94µM*,15.6
Cc1ccc(/C=C/C(=O)N2CCN(c3ccc(F)cc3)CC2)o1,-18.2%,?,1.9
CN(C)S(=O)(=O)c1cccc(NC(=O)COC(=O)c2c[nH]c(=O)[nH]c2=O)c1,nt,8.2%,nt
CCN(CC)S(=O)(=O)c1cccc(NC(=S)NC(=O)/C=C/c2ccc(S(=O)(=O)N3CCOCC3)cc2)c1,-10.6%,0.3%,18.6
COc1ccccc1-n1nnnc1SCC(=O)NC1CCCC1,-19.4%,?,-25.0
O=C(Cn1nnc(-c2ccccc2)n1)NNC(=O)c1ccco1,nt,1.3%,nt
COc1ccc(/C=C/C(=O)c2ccc(O)cc2O)cc1OC,14.1µM*,?,nt
COc1ccccc1C(=O)C1CCCN(C(=O)CCc2ccccn2)C1 (stereo not drawn),nt,17.8µM*,nt
CCCN1CCN(CCCNC(=O)CCNC(=O)Cn2ccc3ccccc3c2=O)CC1,-12.4%,1.0%,?
O=C(COC(=O)c1cccs1)Nc1ccccc1[N+](=O)[O-],nt,-9.8%,nt
Cc1cccc2cc(C(c3nnnn3CC3CCCO3)N3CCCc4ccccc43)c(=O)[nH]c12 (stereo not drawn),-6.4%,1.12µM*,11.1
CC(=O)Nc1ccc(Oc2cc(NC(C)=O)cc([N+](=O)[O-])c2)cc1,nt,-11.7%,nt
O=C(NCc1cccnc1)c1cc(Sc2cccc(Cl)c2)nc2ccccc12,-16.3%,11.2µM*,1.7
COc1ccc(C)cc1NC(=O)CNc1ccc(C(C)=O)cc1,-13.8%,?,-6.4
CCOC(=O)NC(=O)CSc1nnc(C2CC2)n1Cc1ccco1,nt,4.2%,nt
COc1ccc(C(=O)NCCSC2CCCCC2)cc1,-0.9%,3.55µM*,5.4
COc1cccc(C(=O)Nc2cc(=O)n(C)c(=O)n2C)c1OC,-6.4%,-3.2%,-13.9
COC(=O)/C=C1\S/C(=N/N=C/c2ccccc2)NC1=O,25.1µM*,1.1%,-4.2
CC(=O)c1c[nH]c(C(=O)NCC2CCCO2)c1 (stereo not drawn),0.4%,8.1%,6.6
O=C(c1cccc(F)c1)N1CCN(c2ccc([N+](=O)[O-])c(N3CCOCC3)c2)CC1,-9.6%,7.94µM*,-25.3
Cc1ccc2cc(C)c3nnc(SCC(=O)Nc4nc5c(s4)CCCC5)n3c2c1,-11.2%,-2.9%,?
CC(NC(=O)COC(=O)Cc1ccsc1)c1ccccc1 (stereo not drawn),-12.7%,7.2%,32.9
Cn1c(=O)c(CCc2ccccc2)nc2cnc(Oc3ccccc3)nc21,-16.1%,8.91µM*,nt
CCOC(=O)C1C(=O)C=C(c2ccc(C)cc2)CC1c1ccco1 (stereo not drawn),-18.6%,?,25.1
SMILES,HPGD block,ALDH1A1 inh,PNC inhibitor
COc1ccccc1Nc1nc(-c2sc(NC(=O)c3ccccc3)nc2C)cs1,?,12.6µM*,17.4
COc1ccc(OC)c(C2C(C(=O)Nc3ccc(F)cc3)=C(C)Nc3nc(CCCO)nn32)c1 (stereo not drawn),-0.9%,-6.5%,-4.8
COc1cccc(-c2csc(N3CCN(C(=S)Nc4ccccc4)CC3)n2)c1,-11.7%,0.7%,37.6
CCc1nc2ccccc2n1CC1CC1(Cl)Cl (stereo not drawn),nt,7.5%,nt
CCCc1nc2sc3c(=O)n(N)cnc3c2c2c1COC(C)(C)C2,-12.8%,-5.6%,?
C=CCn1c(SCC(=O)NC(=O)NCc2ccco2)nc2sc(C)c(C)c2c1=O,-8.9%,-0.4%,?
COc1cc(C=O)ccc1OS(=O)(=O)c1ccc(NC(C)=O)cc1,-24.2%,?,10.7
COCCOC(=O)C1=C(C)N=C2SCCC(=O)N2C1c1cccc(Br)c1 (stereo not drawn),-14.0%,?,?
N#CC1=C2N=C(N)c3ccccc3N2C2=C(C(=O)CCC2)C1c1ccc(Cl)cc1 (stereo not drawn),-4.3%,0.3%,54.9
CSc1ccc(CNCCCN(C)C)cc1,-0.1%,5.9%,-23.5
COc1ccc2cc(C(c3nnnn3CCc3ccccc3)N3CCCC(C)C3)c(=O)[nH]c2c1 (stereo not drawn),-9.1%,31.6µM*,10.5
COc1cccc(CN2CCNC(=O)C2CC(=O)N2CCCCO2)c1OC (stereo not drawn),nt,16.4%,nt
S=C1NC[C@H](c2ccccc2)N1CC1CCCCC1,nt,-6.3%,nt
COC(=O)[C@@H]1C[C@H]2CC[C@H](O)C[C@H]2N1Cc1c(F)cccc1Cl,-10.7%,0.4%,nt
Cc1nnc(NN2CCOCC2)[nH]c1=O,nt,14.8%,nt
COc1ccc(-c2noc(CCC(=O)NCCc3cccc(C)c3)n2)cc1,nt,-1.0%,nt

# Screens as filed in PubChem BioAssay.
